Test results from PubChem BioAssay (NCI).
The panel holds about 83,000 compounds, 20% with a hit somewhere; the sample as a whole holds those more often.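 The endpoint reported here, percent growth, reads 100 for growth as untreated, 0 for no net growth and -100 for all cells dead.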 The source made the active and inactive calls. Rule for the calls: active = growth percent below 10; inactive = the rest.

Assays:
Experiment in all cases: NCI-60 one-dose screen, 48 h (100 = growth as untreated, 0 = no growth, -100 = all killed)
Conditions in all cases: 10 µM unless noted
HCT-15 colon = test system: HCT-15 colon
HT29 colon = test system: HT29 colon
SNB-75 CNS = test system: SNB-75 CNS
SNB-19 CNS = test system: SNB-19 CNS
U251 CNS = test system: U251 CNS
PC-3 prostate = test system: PC-3 prostate
SK-MEL-5 melanoma = test system: SK-MEL-5 melanoma
UACC-62 melanoma = test system: UACC-62 melanoma
LOX IMVI melanoma = test system: LOX IMVI melanoma
SK-MEL-28 melanoma = test system: SK-MEL-28 melanoma

Measured: growth

N#CC(C#N)N=Nc1ccc(Br)cc1
inactive: HCT-15 colon 16.8% | HT29 colon 20.9% | SNB-75 CNS 94.2% | SNB-19 CNS 96.3% | U251 CNS 83.4% | PC-3 prostate 19.1% | SK-MEL-5 melanoma 77.9% | UACC-62 melanoma 37.4% | LOX IMVI melanoma 60.1% | SK-MEL-28 melanoma 43.8%

COC(=O)/C=C1/SC(=Nc2cccc(OC)c2)N(CCc2c[nH]c3ccc(O)cc23)C1=O
inactive: HCT-15 colon 26.4% | HT29 colon 92% | SNB-75 CNS 71% | SNB-19 CNS 54.3% | U251 CNS 45.4% | PC-3 prostate 46% | SK-MEL-5 melanoma 63.6% | UACC-62 melanoma 53.4% | LOX IMVI melanoma 23.5% | SK-MEL-28 melanoma 70.9%

O=C(/C=C/c1cccc(Cl)c1)c1ccc(Nc2nc(Nc3ccc(F)cc3)nc(Nc3ccc(Cl)cc3)n2)cc1
inactive: HCT-15 colon 101% | HT29 colon 108% | SNB-75 CNS 95.7% | SNB-19 CNS 118% | U251 CNS 112% | PC-3 prostate 98.8% | SK-MEL-5 melanoma 90.7% | UACC-62 melanoma 108% | LOX IMVI melanoma 104% | SK-MEL-28 melanoma 112%

COc1ccc2[nH]c(C(=O)N3CCN(C(=O)OCc4ccc5c(Cl)cc(Cl)c(O)c5n4)CC3)cc2c1
inactive: SNB-19 CNS 35.3%
active: HCT-15 colon -44.2% | HT29 colon -67.1% | SNB-75 CNS -98.5% | U251 CNS -97.9% | PC-3 prostate -73.4% | SK-MEL-5 melanoma -99% | UACC-62 melanoma -97.4% | LOX IMVI melanoma -95.3% | SK-MEL-28 melanoma -95.8%

O=S(=O)(NCCNc1nccc(-c2c(-c3ccc(F)c(O)c3)nc3occn23)n1)c1ccc(Cl)cc1
inactive: HCT-15 colon 98.9% | HT29 colon 92.3% | SNB-75 CNS 85.2% | SNB-19 CNS 101% | U251 CNS 93.9% | PC-3 prostate 79.8% | SK-MEL-5 melanoma 60.9% | UACC-62 melanoma 23.9% | LOX IMVI melanoma 45.5% | SK-MEL-28 melanoma 40.1%

O=C(/C=C(/C=C/c1ccc2[nH]ccc2c1)OB(F)F)/C=C/c1ccc2[nH]ccc2c1
active: HCT-15 colon -52.9% | HT29 colon -55.7% | U251 CNS -84.1% | PC-3 prostate -6.64% | UACC-62 melanoma -21.5% | LOX IMVI melanoma -64.3%
inactive: SNB-75 CNS 23.1% | SNB-19 CNS 12.9% | SK-MEL-5 melanoma 12.2% | SK-MEL-28 melanoma 22%

N#Cc1c(-c2ccc(Cl)cc2)c(C#N)c2c(C#N)c(N)nn2c1N
inactive: HCT-15 colon 88.2% | HT29 colon 83.3% | SNB-75 CNS 74.8% | SNB-19 CNS 88.2% | U251 CNS 87.9% | PC-3 prostate 65.2% | SK-MEL-5 melanoma 87.9% | UACC-62 melanoma 72.9% | LOX IMVI melanoma 76.6% | SK-MEL-28 melanoma 99.3%

Nc1n[nH]c2cccc(C#Cc3cccc(C(=O)Nc4cc(C(F)(F)F)cc(C(F)(F)F)c4)c3)c12
inactive: HCT-15 colon 70.4% | HT29 colon 46.4% | SNB-75 CNS 91.5% | SNB-19 CNS 105% | U251 CNS 84% | PC-3 prostate 33% | SK-MEL-5 melanoma 73% | UACC-62 melanoma 50% | LOX IMVI melanoma 41.2% | SK-MEL-28 melanoma 62.1%

COc1cc(OC)c(/C=C/C(=O)c2c(OC)cccc2OC)c(OC)c1
inactive: HCT-15 colon 15.7% | SNB-75 CNS 10.6% | SNB-19 CNS 19.3% | PC-3 prostate 11.6% | SK-MEL-28 melanoma 13.2%
active: HT29 colon 0.507% | U251 CNS 5.71% | SK-MEL-5 melanoma 1.1% | UACC-62 melanoma -20.6% | LOX IMVI melanoma -4.2%

NC(=O)c1cccc(-n2ccc3cc(NC(=O)c4ccc(N5CCOCC5)c(C(F)(F)F)c4)ccc32)n1
inactive: HCT-15 colon 33.8% | HT29 colon 14.3% | SNB-75 CNS 52.8% | SNB-19 CNS 70.7% | U251 CNS 44.1% | PC-3 prostate 34.5% | SK-MEL-5 melanoma 49.7% | UACC-62 melanoma 50.9% | LOX IMVI melanoma 64.4% | SK-MEL-28 melanoma 64.7%

N#Cc1ccc(O)c(C2=NCC(c3ccccc3)O2)c1 (stereo not given)
inactive: HCT-15 colon 20.8% | HT29 colon 46.2% | SNB-75 CNS 74.9% | SNB-19 CNS 46% | U251 CNS 19.6% | PC-3 prostate 31.6% | SK-MEL-5 melanoma 39.1% | UACC-62 melanoma 37.8% | LOX IMVI melanoma 25.9% | SK-MEL-28 melanoma 86.4%

COc1ccc(C2=C(Br)C(=O)c3nc(C)ccc3C2=O)cc1
inactive: HCT-15 colon 93.1% | HT29 colon 110% | SNB-75 CNS 93.8% | SNB-19 CNS 94.9% | U251 CNS 94% | PC-3 prostate 80% | SK-MEL-5 melanoma 91.6% | UACC-62 melanoma 88.5% | LOX IMVI melanoma 95.4% | SK-MEL-28 melanoma 107%

CCOC(=O)C/C(=N\Nc1cc(=O)[nH]c2ccc(Br)cc12)C(=O)OCC
inactive: HCT-15 colon 99.3% | HT29 colon 107% | SNB-75 CNS 88.2% | SNB-19 CNS 99.5% | U251 CNS 108% | PC-3 prostate 87.4% | SK-MEL-5 melanoma 95.1% | UACC-62 melanoma 90.6% | LOX IMVI melanoma 94.4% | SK-MEL-28 melanoma 107%

COc1ccc(C/C(C)=C(/c2ccc(OCCN(C)C)cc2)c2ccc(OC(=O)NCc3ccccc3)cc2)cc1
inactive: HCT-15 colon 24.3% | SNB-75 CNS 77.7% | SNB-19 CNS 85.6% | U251 CNS 45.7% | PC-3 prostate 68.4% | SK-MEL-5 melanoma 63.1% | UACC-62 melanoma 69.3% | SK-MEL-28 melanoma 54.6%
active: HT29 colon -13.7% | LOX IMVI melanoma -12%
